From PubChem
JMJD2A Tudor: qHTS Assay for Inhibitors of JMJD2A-Tudor Domain; Lysine-specific demethylase 4A (Homo sapiens), O75164; AlphaScreen JMJD2A-Tudor / H3K4me3 peptide binding; Potency, µM (top dose mostly 114 µM), inactives show at the top dose activity change, negative = inhibition, actives largely listed as inhibitors; actives 4.4% (n = 390,000); AID 504339, 2011; further: on the % scale 0 is the no-effect control and ±100 the full control effect; nearly all actives have a fitted effect of over 50% in size
Sfp inh: qHTS Assay for Inhibitors of Bacillus subtilis Sfp phosphopantetheinyl transferase (PPTase) | Potency, µM, inactives show largest response in the series, negative = inhibition, usual class: inhibitors | 4'-phosphopantetheinyl transferase ffp (Bacillus subtilis), Q9F4F7 | Biochemical Sfp PPTase activity, qHTS | actives 3.5% (n = 310,000);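 further: the enzyme is Sfp with the accession as filed and its product quenches rhodamine fluorescence; 0% = enzyme reaction without inhibitor and -100% = no enzyme wells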
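Fluorescence-quenching assay with 15 nM Sfp, 5 uM rhodamine-CoA and 12.5 uM BHQ-2-labelled ybbR peptide in pH 7.6 Hepes/MgCl2 buffer. Enzyme was pre-incubated with compound for 15 min at room temperature. Rate was taken from the 30-min fluorescence change (525/598 nm).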
L3MBTL1 block: qHTS Assay for the Inhibitors of L3MBTL1; Lethal(3)malignant brain tumor-like protein 1 (Homo sapiens), Q9Y468; AlphaScreen L3MBTL1–H3K9me1 peptide binding; Potency, µM (titrated, usually from 57.1 µM), inactives show at the top dose activity, negative = inhibition, hits mostly inhibitors; actives 0.66% (n = 230,000); AID 485360, 2010; further: on the % scale 0 is the no-effect control and ±100 the full control effect; nearly all actives have a fitted effect of over 60% in size
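Read-out is AlphaScreen signal from streptavidin donor and nickel chelate acceptor beads (10 ug/mL final each) bridging L3MBTL1 (50 nM) and biotinylated K9-monomethylated H3(1-15) peptide (75 nM), after 30 min compound exposure at room temperature.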
G9a inh: qHTS Assay for Inhibitors of Histone Lysine Methyltransferase G9a; actives 8.8% (n = 350,000); Potency, µM (series often up to 102 µM), without a hit: at the highest dose activity, negative = inhibition, hits mostly inhibitors; Histone-lysine N-methyltransferase EHMT2 (Homo sapiens), Q96KQ7; G9a H3K9 monomethylation, AlphaScreen, 2 h; further: on the % scale 0 is the no-effect control and ±100 the full control effect; nearly all actives have a fitted effect of over 75% in size
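G9a (20 nM) preincubated 15 min RT with compounds, then 500 nM biotinylated H3K9 peptide and 20 uM SAM added; 2 h RT reaction. Monomethyl-H3K9 product detected by AlphaScreen with anti-H3K9me1 antibody, streptavidin donor and anti-rabbit IgG acceptor beads.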
HP1b chromo inh: HTS for Inhibitors of HP1-beta Chromodomain Interactions with Methylated Histone Tails; AlphaScreen HP1-beta / biotin-H3K9me3 peptide binding; Potency, µM (top dose mostly 114 µM), for inactives: at the highest dose activity change, negative = inhibition, hits mostly inhibitors; actives 0.56% (n = 390,000); further: nearly all actives have a fitted effect of over 70% in size
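Compound inhibition of the preformed complex between 50 nM HP1-beta and 50 nM biotinylated H3K9me3 peptide was read by AlphaScreen. Buffer was PBS pH 7.4 with 0.01% Tween-20. Incubations ran 30 min at room temperature, with 10 ug/mL donor/acceptor beads.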
BAZ2B block: qHTS Assay for Inhibitors of BAZ2B. Bromodomain adjacent to zinc finger domain protein 2B (Homo sapiens), Q9UIF8. AlphaScreen BAZ2B-H3K14Ac peptide displacement. Potency, µM (highest dose often 114 µM), inactives show at the top dose activity change, negative = inhibition, actives largely listed as inhibitors. actives 4.4% (n = 360,000). AID 504333, 2011; further: on the % scale 0 is the no-effect control and ±100 the full control effect; nearly all actives have a fitted effect of over 60% in size
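BAZ2B (50 nM) with biotin-H3(5-23)K14Ac peptide (50 nM) in PBS pH 7.4, 0.01% Tween-20, preformed 30 min, then compound 30 min at room temperature; top concentration 110uM. AlphaScreen streptavidin donor/nickel chelate acceptor beads (10 ug/mL final), 20 min dark, signal read.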
Active calls of the source: *; ! = a repeat was not active; [ ] = another dose, or the depositor's remark. An excerpt weighted towards active compounds, which were near 12% of everything screened. The call rests on the fitted dose curve; in most records, active means well fitted curve in the direction sought with a large enough effect; inconclusive means small, poorly fitted or top-dose-only effect, or another doubt; inactive means no such curve, though single readings can be large; an effect the other way counts as inactive or inconclusive. Potency means the concentration at half of the fitted maximal effect.

How did C=CCN1C(=O)/C(=C/c2cccs2)C(=O)NC1=S do in these assays?
JMJD2A Tudor: 79µM*; Sfp inh: 20µM*; L3MBTL1 block: inconclusive; G9a inh: 8.9µM*; HP1b chromo inh: -7%; BAZ2B block: inconclusive

Results for CC1OC(C[N+](C)(C)C)CC1O (centres undefined) ?
JMJD2A Tudor: -8%; L3MBTL1 block: 1%; G9a inh: 2%[59 µM]; HP1b chromo inh: 17%; BAZ2B block: 14%

Results for Cc1cc(-c2n[nH]c(=S)n2CC(C)C)cs1 ?
JMJD2A Tudor: 5.6µM*; Sfp inh: 2%; L3MBTL1 block: 3%; G9a inh: 3.2µM*; HP1b chromo inh: inconclusive; BAZ2B block: -5%

What do the screens show for `CCCCOCCCn1c(N)c(C(=O)OCCOC)c2nc3ccccc3nc21`?
JMJD2A Tudor: 6%; Sfp inh: 13%; L3MBTL1 block: -4%; G9a inh: 8%[59 µM]; HP1b chromo inh: 32%; BAZ2B block: -6%

What do the screens show for `c1ccc2c(CNC3CCCCC3)c[nH]c2c1`?
JMJD2A Tudor: -20%; Sfp inh: 6%; G9a inh: -8%; HP1b chromo inh: 10%; BAZ2B block: -4%

Results for O=C1CCCC2C3CC(CN12)C1CCCCN1C3 (centres undefined) ?
Sfp inh: -8%

How did CCOc1ccc(N2C(=O)CC(=O)NC2=O)cc1 do in these assays?
JMJD2A Tudor: -3%; Sfp inh: 3%; L3MBTL1 block: -2%[2.29 µM]; G9a inh: -8%[0.501 µM]; HP1b chromo inh: 38%; BAZ2B block: -6%

Results for c1cc2c(c(NC3=NCCN3)c1)CCCC2 ?
Sfp inh: 21%; G9a inh: 19%[59 µM]

Results for CC(C)=CCCC1(C)C=Cc2c(O)c3c(c(CC=C(C)C)c2O1)OC12C(=CC4CC1C(C)(C)OC2(C/C=C(/C)C(=O)O)C4=O)C3=O (centres undefined) ?
Sfp inh: -88%; G9a inh: -39%[2.33 µM]

How did Cc1ccc(/C=C2/C(=O)NC(=O)N(CCc3ccc(F)cc3)C2=O)o1 do in these assays?
JMJD2A Tudor: -23%; Sfp inh: 56µM*; L3MBTL1 block: -6%; G9a inh: 34%[0.501 µM]; HP1b chromo inh: 23%; BAZ2B block: -30%

Results for CC1=C/C(=N\NC(=S)NCCc2ccccc2)CC(C)(C)C1 ?
JMJD2A Tudor: 50µM*; Sfp inh: 3%; L3MBTL1 block: -9%[11.4 µM]; G9a inh: 40µM*; HP1b chromo inh: -11%; BAZ2B block: inconclusive

Results for CCOC(=O)C1(c2ccccc2)Oc2ccccc2C(c2ccc(OC)cc2)=C1C(=O)OC (centres undefined) ?
JMJD2A Tudor: -18%; Sfp inh: -8%; L3MBTL1 block: 0%; G9a inh: 22µM*; HP1b chromo inh: 30%

What do the screens show for `Nc1ccc(N2CCN(Cc3ccccc3Cl)CC2)c(Cl)c1`?
JMJD2A Tudor: -8%[11.4 µM]; Sfp inh: 13%; L3MBTL1 block: -15%; G9a inh: inconclusive; HP1b chromo inh: inconclusive; BAZ2B block: 45µM*

Results for CN1CCC2(CC1)NC(=O)c1ccccc1N2 ?
JMJD2A Tudor: -8%; Sfp inh: -6%; G9a inh: 9%[59 µM]; HP1b chromo inh: 55%; BAZ2B block: -2%

What do the screens show for `CSC(=S)NCc1c[nH]c2ccccc12`?
Sfp inh: -19%; G9a inh: 1%[59 µM]

What do the screens show for `CCCC(=O)O[C@@H]1[C@@H](C)[C@@]2(O)[C@@H](C=C(CO)C[C@@]3(O)C(=O)C(C)=C[C@@H]23)[C@@H]2C(C)(C)[C@]12OC(=O)CCC`?
Sfp inh: -13%

What do the screens show for `O=C(Cc1cccc(C(F)(F)F)c1)N1CCN(CC(=O)N2CCCC2)CC1`?
JMJD2A Tudor: -6%; L3MBTL1 block: -4%; G9a inh: -2%[12.7 µM]; HP1b chromo inh: 31%; BAZ2B block: 3%

How did C=C(C)C(=O)CP(=O)(OCC)OCC do in these assays?
Sfp inh: -4%

Results for Nc1nonc1C(=O)N/N=C/c1ccc([N+](=O)[O-])o1 ?
JMJD2A Tudor: inconclusive; Sfp inh: -28%; L3MBTL1 block: 35µM*; G9a inh: 50µM*; HP1b chromo inh: inconclusive; BAZ2B block: 56µM*

What do the screens show for `COc1ccccc1C=C1C(=O)NC(=S)NC1=O`?
JMJD2A Tudor: 20µM*; HP1b chromo inh: inconclusive

How did CCOc1nc(NC(C)C)nc(N2CC3CC(C2)c2cccc(=O)n2C3)n1 (centres undefined) do in these assays?
JMJD2A Tudor: 20µM*; Sfp inh: 0%; G9a inh: -28%; HP1b chromo inh: inconclusive; BAZ2B block: 11%

Results for O=C(Oc1ccccc1)N1CCC2(CCN(Cc3nccs3)CC2)CC1 ?
Sfp inh: 12%; G9a inh: -6%[12.7 µM]

Results for COc1ccccc1N1C(=O)NC(=O)/C(=C/c2ccc3c4c(cccc24)CC3)C1=O ?
JMJD2A Tudor: inconclusive; Sfp inh: 11µM*; L3MBTL1 block: inconclusive; G9a inh: 8.9µM*; HP1b chromo inh: 11%; BAZ2B block: inconclusive

How did CC(=O)OCC(=O)C1CCC2C3CC=C4CC(O)CC[C@@]4(C)C3CC[C@]12C (some centres undefined) do in these assays?
Sfp inh: 3%; G9a inh: -23%[2.33 µM]

Results for O=C1NC(=O)N(c2ccc3c(c2)OCO3)C(=O)/C1=C/c1ccc(N2CCCCC2)o1 ?
JMJD2A Tudor: -3%; Sfp inh: -9%; L3MBTL1 block: -4%; G9a inh: 50µM*; HP1b chromo inh: 25%; BAZ2B block: -36%

How did NC(N)=N/N=C/c1cn(-c2ccccc2)nc1-c1cccs1 do in these assays?
JMJD2A Tudor: inconclusive; Sfp inh: 79µM*; L3MBTL1 block: -6%; G9a inh: -8%; HP1b chromo inh: 3%; BAZ2B block: inconclusive

Results for CCOC(=O)c1c(/N=C/c2c(O)n(-c3cccc(C)c3)c(=O)[nH]c2=O)sc2c1CCCC2 ?
JMJD2A Tudor: -27%; Sfp inh: inconclusive; L3MBTL1 block: 0%; G9a inh: inconclusive; HP1b chromo inh: -4%; BAZ2B block: -31%
